One experiment concerns Klebsiella pneumoniae. The settings on record: Concentration 32 ug.mL-1;; ASSAY_TEST Inhibition of Bacterial Growth; detection method Absorption (OD600); MEDIA CAMHB; plate type 384well; NBS; CORNING #3640; time 18 hr.
The subject of a further experiment is Candida albicans. The settings on record: Concentration 32 ug.mL-1; ASSAY_TEST Inhibition of Fungal Growth; detection method Absorption (OD530).
The subject of the next experiment is Cryptococcus neoformans. As to conditions: Concentration 32 ug.mL-1; ASSAY_TEST Inhibition of Fungal Growth; detection method Resazurin; Absorption (OD600-OD570); plate type 384well; NBS; CORNING #3640. (In general: The colour change of resazurin is a common sign of viable cells or microbes.)

Results with a measured potency or affinity are listed apart.

The Inhibition is the drop in the measured response relative to a control, in per cent. As for `Cc1ccc(F)cc1NC(=O)CSc1nc2ccccc2n2c(C)nnc12`, the figures for the Inhibition in the experiment with Klebsiella pneumoniae, in the experiment on Candida albicans and in the experiment on Cryptococcus neoformans were 10%, 1.14% and -19.09%, respectively.

On to `O=C(Cn1nc2c(=O)n(-c3ccc(Br)cc3)ccn2c1=O)Nc1ccc(F)cc1F`, for which the values for the Inhibition in the experiment on Klebsiella pneumoniae, in the experiment on Candida albicans and with Cryptococcus neoformans were 7.12%, 0.41% and -12.15%, respectively.

For the molecule `Cc1ccc(Sc2nccn3c(=O)n(CC(=O)Nc4ccc(Br)cc4C)nc23)c(C)c1`, the Inhibition in the experiment on Klebsiella pneumoniae is on record as -0.35%; with Candida albicans, -0.15%; with Cryptococcus neoformans, -17.66%.

Turning to `CCc1ccc(NC(=O)Cn2nc3c(Oc4cccc(OC)c4)nccn3c2=O)cc1`, the Inhibition with Klebsiella pneumoniae is listed as -4.18%; with Candida albicans it was 2.5%; in the experiment on Cryptococcus neoformans it was -4.27%.

As to `Cc1ccc(C)c(Cn2nc3c(=O)n(-c4cccc(Cl)c4C)ccn3c2=O)c1`, the Inhibition is on record as 3.77% with Klebsiella pneumoniae, 2.62% with Candida albicans and -13.68% in the experiment with Cryptococcus neoformans.

As to `Cc1cc(C)cc(N(Cc2cc(C)ccc2C)S(=O)(=O)c2cccn3c(C)nnc23)c1`, the Inhibition with Klebsiella pneumoniae was 4.69%; in the experiment on Candida albicans it was 1.02%; in the experiment on Cryptococcus neoformans, -8.76%.

Regarding `COc1ccc(-c2cc3c4nn(CC(=O)Nc5ccc(F)cc5)c(=O)n4ccn3n2)cc1`, the results for the Inhibition in the experiment on Klebsiella pneumoniae, in the experiment on Candida albicans and in the experiment on Cryptococcus neoformans were 1.02%, 15.17% and -16.6%, respectively.

For the molecule `COc1ccc(NC(=O)c2ccc3nn(CC(=O)Nc4ccccc4C(F)(F)F)c(=O)n3c2)cc1`, the Inhibition with Klebsiella pneumoniae is recorded as 0.14%; in the experiment on Candida albicans, 5.37%; in the experiment on Cryptococcus neoformans, -8.24%.

Turning to `O=C(Cn1nc2ccc(C(=O)NCc3ccccc3)cn2c1=O)Nc1ccc(Br)cc1`, the figures for the Inhibition in the experiment on Klebsiella pneumoniae, in the experiment with Candida albicans and in the experiment with Cryptococcus neoformans were -0.54%, 2.27% and -19.25%, respectively.

Consider `Cc1cc(C)cc(Oc2nccn3c(=O)n(CC(=O)Nc4ccc(Cl)cc4F)nc23)c1`, for which the figures for the Inhibition in the experiment on Klebsiella pneumoniae, with Candida albicans and with Cryptococcus neoformans were 14.33%, 0.59% and -7.4%, respectively.

For `COc1ccc(NC(=O)Cn2c(=O)c3nnc(C)n3c3ccccc32)cc1Cl`, the Inhibition was 11.31% with Klebsiella pneumoniae, 0.53% in the experiment with Candida albicans and -20.99% with Cryptococcus neoformans.

Consider `CCc1nnc2ccc(S(=O)(=O)N(Cc3ccc(OC)cc3)c3cccc(F)c3)cn12`, for which the Inhibition is 4.14% with Klebsiella pneumoniae, 4.82% in the experiment with Candida albicans and -8.59% with Cryptococcus neoformans.

Take `O=C(Cn1nc2c(N3CCOCC3)nccn2c1=O)NCc1cccc(C(F)(F)F)c1`: the Inhibition was 8.39% in the experiment on Klebsiella pneumoniae, 5.12% in the experiment on Candida albicans and -4.87% with Cryptococcus neoformans.

With `O=C(NCc1ccccc1)c1ccc2nn(CC(=O)N3CCN(c4ccccc4F)CC3)c(=O)n2c1`, the Inhibition with Klebsiella pneumoniae is listed as 7.35%; with Candida albicans, 4.65%; in the experiment with Cryptococcus neoformans, -15.87%.

Consider `Cc1ccc(N(Cc2cc(F)cc(F)c2)S(=O)(=O)c2cccn3c(C)nnc23)cc1`, for which the Inhibition in the experiment on Klebsiella pneumoniae is given as 11.68%; in the experiment on Candida albicans it was 5.37%; in the experiment on Cryptococcus neoformans it was -9.88%.

Regarding `Cc1ccc(-c2cc3c4nn(CC(=O)Nc5ccccc5C)c(=O)n4ccn3n2)cc1C`, the Inhibition is 7.72% in the experiment with Klebsiella pneumoniae, 19.26% with Candida albicans and -10.57% in the experiment with Cryptococcus neoformans.

For the molecule `O=C(Cn1nc2c(SCc3ccccc3)nccn2c1=O)NCc1ccccc1`, the Inhibition with Klebsiella pneumoniae is -8.41%; in the experiment with Candida albicans it was 20.32%; in the experiment on Cryptococcus neoformans, -13.69%.

With `COc1ccc(NC(=O)c2ccc3nn(CC(=O)Nc4ccc(C(F)(F)F)cc4)c(=O)n3c2)cc1`, the figures for the Inhibition with Klebsiella pneumoniae, in the experiment on Candida albicans and with Cryptococcus neoformans were -7.6%, 4.22% and -2.75%, respectively.

For `CCOC(=O)c1ccccc1NC(=O)Cn1nc2c3cc(-c4ccc(Cl)cc4)nn3ccn2c1=O`, the Inhibition is given as 14.78% in the experiment on Klebsiella pneumoniae, 2.98% with Candida albicans and -20.88% in the experiment on Cryptococcus neoformans.

For `Cc1ccc(-c2ccc3nn(CC(=O)Nc4ccc(C#N)cc4)c(=O)n3n2)cc1C`, the Inhibition is reported as 8.41% in the experiment with Klebsiella pneumoniae, 3.47% in the experiment on Candida albicans and -12.02% with Cryptococcus neoformans.

For `COc1ccc(-c2cc3c4nnc(SCC(=O)N(C)c5ccccc5)n4ccn3n2)cc1`, the Inhibition is given as 5.6% with Klebsiella pneumoniae, 32.67% with Candida albicans and -11.25% in the experiment with Cryptococcus neoformans.

On to `Cc1cc(C)c(NC(=O)Cn2nc3c(SC4CCCCC4)nccn3c2=O)c(C)c1`, for which the Inhibition was 10.47% with Klebsiella pneumoniae, 13.47% in the experiment on Candida albicans and -24.78% with Cryptococcus neoformans.

In the case of `CC(C)Cc1ccc(S(=O)(=O)Nc2ccc3nncn3n2)cc1`, the Inhibition in the experiment with Klebsiella pneumoniae is recorded as 8.3%; in the experiment on Candida albicans it was 1.38%; with Cryptococcus neoformans it was -3.84%.

`COc1ccc(CNC(=O)Cn2nc3c(SCc4ccc(Cl)cc4)nccn3c2=O)cc1`: the Inhibition with Klebsiella pneumoniae is given as 2.51%; in the experiment with Candida albicans it was 1.91%; in the experiment with Cryptococcus neoformans, -11.5%.

Consider `Cc1cc(C)cc(N(Cc2cc(F)cc(F)c2)S(=O)(=O)c2cccn3c(C)nnc23)c1`, for which the Inhibition is listed as 11.7% with Klebsiella pneumoniae, 0.35% in the experiment with Candida albicans and -11.73% with Cryptococcus neoformans.

As for `CCCc1nnc2c(=O)n(CC(=O)Nc3ccc(Br)cc3)c3ccccc3n12`, the Inhibition was 14.09% in the experiment with Klebsiella pneumoniae, 0.11% with Candida albicans and -25.88% with Cryptococcus neoformans.

As to `COc1ccccc1N1CCN(C(=O)CSc2nc3ccccc3n3c(C(C)C)nnc23)CC1`, the results for the Inhibition with Klebsiella pneumoniae, in the experiment on Candida albicans and in the experiment on Cryptococcus neoformans were 6.45%, -2.8% and -16.67%, respectively.

For the molecule `O=C(CSc1nnc2c(=O)n(-c3ccccc3)ccn12)Nc1ccc(Br)cc1`, the Inhibition in the experiment on Klebsiella pneumoniae is 9.81%; with Candida albicans it was 2.41%; with Cryptococcus neoformans it was -15.78%.

On to `Cc1cc(C)cc(N(Cc2ccccc2)S(=O)(=O)c2cccn3cnnc23)c1`, for which the Inhibition was -6.91% in the experiment with Klebsiella pneumoniae, 1.52% in the experiment on Candida albicans and -4.73% with Cryptococcus neoformans.

These data come from ChEMBL document CHEMBL4513146, “CO-ADD screening of Karazin Kharkiv National University (Ukraine) compounds”.
